Experimental data taken from PubChem BioAssay.
For some assays here: Entries with a potency or affinity are not part of this list. Active and inactive are the calls of the source. Unless noted, how the calls were made is not given here.

Key:
[1] = antimalarial activity against Dd2 strain (AID 2302;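 active means growth inhibition above 50% at the single 2 µM test dose, taken to imply half-maximal potency below 2 µM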;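 further: 0% = DMSO untreated growth and 100% = chloroquine plus artemisinin killed control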); conditions: P. falciparum Dd2 in RBCs, LDH growth readout, 72 h; at 2 µM; active compounds read high
[2] = human hepatoma cell viability loss – ATP luminescence, cytotoxicity control for P. falciparum antimalarial project, primary screen (AID 2303;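 active means inhibition above 50%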;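 further: 0% = DMSO wells and 100% = digitonin-killed cells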); conditions: HepG2 viability, 24-48 h, at 10 µM, active compounds read high
[3] = molecular target: L-lactate dehydrogenase (Plasmodium falciparum (isolate CDC / Honduras)) (UniProt Q27743); test: PfLDH activity inhibition – cell lysate, 3D7 strain, counter-screen for P. falciparum growth inhibition project (AID 2304);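 further: 0% = vehicle and 100% = reference inhibitor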; conditions: P. falciparum 3D7 crude extract, LDH APAD/NBT absorbance; at 2 µM; active compounds read high
L-lactate dehydrogenase (Plasmodium falciparum (isolate CDC / Honduras)), sequence (Q27743 whole entry, looked up): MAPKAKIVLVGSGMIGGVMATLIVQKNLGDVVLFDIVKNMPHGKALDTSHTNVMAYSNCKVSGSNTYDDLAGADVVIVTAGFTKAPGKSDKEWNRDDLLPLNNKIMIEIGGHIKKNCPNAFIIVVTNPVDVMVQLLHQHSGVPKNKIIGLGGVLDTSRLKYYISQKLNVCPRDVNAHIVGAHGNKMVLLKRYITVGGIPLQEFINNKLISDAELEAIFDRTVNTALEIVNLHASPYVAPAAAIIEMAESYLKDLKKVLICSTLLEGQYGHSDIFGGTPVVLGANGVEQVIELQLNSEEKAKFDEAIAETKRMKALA

[4] = inhibition of 3D7 malaria parasite growth – strain 3D7 (AID 2306);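 further: 0% = DMSO wells and 100% = chloroquine plus artemisinin control wells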; conditions: P. falciparum 3D7 erythrocytic growth, LDH absorbance, 72 h; at 2 µM; active compounds read high
[5] = molecular target: Calcium-dependent protein kinase 1 (Plasmodium falciparum (isolate 3D7)) (UniProt P62344); test: PfCDPK1 kinase inhibitors, biochemical, TCAMS library (AID 1159585; cut-off not given, nearly all actives have IC50 up to about 0.98 µM;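 further: inhibitors leave more ATP so luminescence rises with inhibition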); conditions: recombinant PfCDPK1, Kinase-Glo ATP depletion luminescence
Calcium-dependent protein kinase 1 (Plasmodium falciparum (isolate 3D7)), sequence (P62344 whole entry, looked up): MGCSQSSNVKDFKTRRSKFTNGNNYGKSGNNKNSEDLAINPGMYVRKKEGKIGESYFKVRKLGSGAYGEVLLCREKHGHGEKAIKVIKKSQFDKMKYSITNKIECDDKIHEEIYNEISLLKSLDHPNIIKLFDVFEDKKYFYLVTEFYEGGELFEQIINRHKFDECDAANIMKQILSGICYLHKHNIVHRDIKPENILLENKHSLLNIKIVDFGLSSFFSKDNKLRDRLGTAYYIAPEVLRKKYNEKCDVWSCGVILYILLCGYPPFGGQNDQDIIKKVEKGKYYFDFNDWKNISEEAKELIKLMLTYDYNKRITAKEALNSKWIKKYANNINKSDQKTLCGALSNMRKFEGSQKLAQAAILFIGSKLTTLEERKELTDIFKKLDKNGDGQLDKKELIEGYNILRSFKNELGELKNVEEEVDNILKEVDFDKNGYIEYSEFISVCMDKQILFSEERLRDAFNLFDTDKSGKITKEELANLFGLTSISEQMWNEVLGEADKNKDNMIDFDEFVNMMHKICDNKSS

[6] = molecular target: Plasmodium falciparum protein kinase 6 (PK6, PF3D7_1337100) (UniProt Q8IDW1); test: PfPK6 kinase inhibitors, biochemical, TCAMS library (AID 1159586); conditions: recombinant PfPK6, Kinase-Glo ATP depletion luminescence
Plasmodium falciparum protein kinase 6 (PK6, PF3D7_1337100), sequence (Q8IDW1 1-305): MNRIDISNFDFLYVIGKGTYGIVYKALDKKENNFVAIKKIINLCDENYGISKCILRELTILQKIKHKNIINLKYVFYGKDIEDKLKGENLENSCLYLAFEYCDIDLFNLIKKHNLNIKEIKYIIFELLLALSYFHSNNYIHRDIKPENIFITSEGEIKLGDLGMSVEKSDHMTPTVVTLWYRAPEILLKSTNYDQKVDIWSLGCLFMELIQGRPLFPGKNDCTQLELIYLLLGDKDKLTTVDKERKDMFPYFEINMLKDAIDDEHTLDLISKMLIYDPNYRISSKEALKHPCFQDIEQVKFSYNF

[7] = molecular target: Protein kinase 7 (PK7), Plasmodium falciparum 3D7 (PF3D7_0213400) (UniProt Q7YTF7); test: inhibition of Plasmodium PK7 catalytic activity – biochemical, TCAMS antimalarial set, Kinase-Glo luminescence (AID 1159587); conditions: recombinant PfPK7, Kinase-Glo ATP depletion luminescence
Protein kinase 7 (PK7), Plasmodium falciparum 3D7 (PF3D7_0213400), sequence (Q7YTF7 1-343): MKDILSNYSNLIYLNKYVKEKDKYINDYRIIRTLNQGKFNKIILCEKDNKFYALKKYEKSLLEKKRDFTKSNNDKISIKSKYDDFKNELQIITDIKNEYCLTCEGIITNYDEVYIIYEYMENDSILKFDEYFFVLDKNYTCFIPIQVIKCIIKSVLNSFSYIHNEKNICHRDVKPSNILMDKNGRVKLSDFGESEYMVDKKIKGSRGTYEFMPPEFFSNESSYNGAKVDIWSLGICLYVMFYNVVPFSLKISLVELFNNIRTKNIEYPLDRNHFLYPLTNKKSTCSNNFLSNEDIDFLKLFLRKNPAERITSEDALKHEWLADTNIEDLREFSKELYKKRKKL

[8] = molecular target: Calcium-dependent protein kinase 4 (Plasmodium falciparum (isolate 3D7)) (UniProt Q8IBS5); test: PfCDPK4 kinase inhibitors, biochemical, TCAMS library (AID 1159588; cut-off not given, nearly all actives have IC50 up to about 0.91 µM); conditions: recombinant PfCDPK4, Kinase-Glo ATP depletion luminescence
Calcium-dependent protein kinase 4 (Plasmodium falciparum (isolate 3D7)), sequence (Q8IBS5 whole entry, looked up): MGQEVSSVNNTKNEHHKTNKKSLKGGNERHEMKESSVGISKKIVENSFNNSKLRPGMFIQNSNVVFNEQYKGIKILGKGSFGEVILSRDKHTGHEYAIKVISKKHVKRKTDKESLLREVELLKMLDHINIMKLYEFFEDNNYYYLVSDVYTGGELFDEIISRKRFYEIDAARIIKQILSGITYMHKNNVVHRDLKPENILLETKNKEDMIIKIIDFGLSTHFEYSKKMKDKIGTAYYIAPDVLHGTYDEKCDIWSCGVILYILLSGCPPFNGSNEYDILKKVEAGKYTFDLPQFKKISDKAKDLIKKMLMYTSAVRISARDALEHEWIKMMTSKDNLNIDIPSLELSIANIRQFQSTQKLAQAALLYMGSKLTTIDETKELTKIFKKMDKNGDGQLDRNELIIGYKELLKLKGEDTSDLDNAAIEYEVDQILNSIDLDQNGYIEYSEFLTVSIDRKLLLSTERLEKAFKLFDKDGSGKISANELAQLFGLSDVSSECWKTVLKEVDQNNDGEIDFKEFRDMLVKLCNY

CC[C@@H]([C@@H](Cc1cc2ccccc2s1)C(=O)N[C@@H](CCCCNC(=O)OCc1ccccc1)C(=O)Nc1ccccn1)N(O)C=O
inactive: inhibition [2] 36% | inhibition [3] 6% | outcome [5] | outcome [6] | outcome [7] | outcome [8]
active: growth inhibition [1] 70% | growth inhibition [4] 96%

Cc1ccccc1C1CCN(C2CCC(NC(=O)/C=C/c3cc(C(F)(F)F)ccc3F)CC2)CC1 (configuration not stated)
inactive: growth inhibition [1] 45% | inhibition [3] -2% | outcome [5] | outcome [6] | outcome [7] | outcome [8]
active: inhibition [2] 56% | growth inhibition [4] 100%

C=CCOc1cccc2c1CCN(CCN1CCC(NC(=O)c3ccc(-c4ccc(Cl)cc4)cc3)CC1)C2
active: growth inhibition [4] 93%
inactive: growth inhibition [1] 22% | inhibition [2] 35% | inhibition [3] -2% | outcome [5] | outcome [6] | outcome [7] | outcome [8]

Cc1cc2nc(-c3cc(Br)ccc3O)c(-c3cc(Br)ccc3O)nc2cc1C
inactive: growth inhibition [1] 12% | inhibition [2] 2% | inhibition [3] -1% | outcome [5] | outcome [6] | outcome [7] | outcome [8]
active: growth inhibition [4] 96%
